# Screening data (PubChem BioAssay)
# KCNQ2 inh = rat KCNQ2 potassium channel inhibitors, primary screen, cell-based, CHO-K1, FluxOR thallium flux, B-score | Potassium voltage-gated channel subfamily KQT member 2 (Rattus norvegicus), O88943 | 1.1% of 310,000 active | 20 min; stronger effect = lower value | B-score at 10 µM;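 active means fluorescence ratio B-score at most minus 3 library SDs, with starting brightness B-score within 2 library SDs, cut at about -5.5 in these data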
# KCNQ2 pot = potentiators of rat KCNQ2 potassium channel | CHO-K1 KCNQ2, FluxOR thallium flux fluorescence; stronger effect = higher value | B-score at 10 µM | 0.54% of 310,000 active;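 active means fluorescence ratio B-score at least 3 SD of library B-scores, with initial fluorescence B-score within 3 of them, cut at about 5.3 in these data; same plate scores as AID 2156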;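 further: B-score of peak minus minimum over baseline fluorescence ratio after K+ and Tl+ stimulus; positive B-score means potentiation of KCNQ2 with more thallium influx and brighter signal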
# KCNQ2 block conf = rat KCNQ2 potassium channel inhibitors, confirmation, cell-based, thallium flux. shares compounds with KCNQ2 inh. KCNQ2-expressing cells, inhibition; stronger effect = lower value. activity change, negative = inhibition, % at 10 µM. 57% of 1,000 active;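 further: 0% = vehicle wells and values are ratio percent relative to vehicle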
# KCNQ1 spec = human KCNQ1 channel inhibition, counter-screen for KCNQ2 inhibitor project, cell-based, FluxOR thallium flux; activity change, negative = inhibition, % at 10 µM; KCNQ1-expressing cells, FluxOR thallium flux fluorescence; stronger effect = lower value; 15% of 1,000 active; shares compounds with KCNQ2 inh;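 active means activity change at least 3 SD of negative controls below their mean in both duplicate wells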;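 further: CHO cells stably transfected with KCNQ1 and depolarized by potassium stimulus; peak minus minimum fluorescence over baseline after thallium addition; 0% = vehicle negative control and -100% = blank without thallium stimulus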
# Target sequence (P51787 whole entry, looked up): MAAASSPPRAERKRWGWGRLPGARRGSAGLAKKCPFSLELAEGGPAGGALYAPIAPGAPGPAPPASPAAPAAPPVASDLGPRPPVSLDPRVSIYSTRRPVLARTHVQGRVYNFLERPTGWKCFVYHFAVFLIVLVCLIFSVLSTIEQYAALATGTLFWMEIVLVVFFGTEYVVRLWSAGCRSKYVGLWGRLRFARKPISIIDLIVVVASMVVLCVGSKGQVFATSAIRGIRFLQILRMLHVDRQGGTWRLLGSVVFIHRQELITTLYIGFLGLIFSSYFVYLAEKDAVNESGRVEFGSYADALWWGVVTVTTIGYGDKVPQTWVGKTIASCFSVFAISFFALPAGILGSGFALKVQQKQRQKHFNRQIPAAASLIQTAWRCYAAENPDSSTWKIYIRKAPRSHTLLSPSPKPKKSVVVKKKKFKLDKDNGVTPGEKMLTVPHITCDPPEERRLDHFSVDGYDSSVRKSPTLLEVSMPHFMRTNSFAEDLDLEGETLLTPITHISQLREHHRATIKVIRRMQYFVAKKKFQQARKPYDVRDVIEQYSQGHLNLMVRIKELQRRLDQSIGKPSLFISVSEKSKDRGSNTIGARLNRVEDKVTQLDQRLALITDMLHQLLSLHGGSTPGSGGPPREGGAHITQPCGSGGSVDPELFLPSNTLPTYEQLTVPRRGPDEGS
# CHO parental ctr = thallium flux change in parental CHO cells, counter-screen for KCNQ2 inhibitor project. activity change, % at 10 µM. stronger effect = lower value. 14% of 1,000 active. shares compounds with KCNQ2 inh;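 further: 0% = vehicle negative controls with stimulus buffer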
# KCNQ2 patch conf = rat KCNQ2 channel inhibitors, confirmation, cell-based, automated patch clamp, single concentration. AID 588531, 2011. shares compounds with KCNQ2 inh. KCNQ2-expressing cells, automated patch clamp current. 49% of 550 active. calls only at 10 µM
# * = called active by the depositor; i = inactive; nt = no result given; + = active, no number. The list is not random: actives were taken first. Their share in the collection is about 1.6%. Unless noted, how the calls were made is not given here.
SMILES,KCNQ2 inh,KCNQ2 pot,KCNQ2 block conf,KCNQ1 spec,CHO parental ctr,others
CCN1CCc2nc3ccccc3c(C(=O)Nc3ccc(F)cc3)c2C1,-9.4*,-9.4,i,i,i,
CC(C)c1nc(N2CCN(C(=O)c3ccco3)CC2)c2c3c(sc2n1)CCCC3,-8.7*,-8.7,i,i,i,
Cc1cc(C)c2nc(N(CCCN(C)C)C(=O)C3=COCCO3)sc2c1,i,nt,nt,nt,nt,
O=C(O)COc1ccc(/C=C/c2nc(-c3ccccc3O)n[nH]2)cc1,i,0.1,nt,nt,nt,
CC(C)(CNC(=O)c1cccc(F)c1)CNC(=O)c1cccc(F)c1,i,2.2,nt,nt,nt,
CCCCN(CC)C(=O)c1ccc(-c2ccccc2)cc1,-6.8*,-6.8,-26%*,i,i,KCNQ2 patch conf=i
CCOc1ccc(C(=O)Nc2cccc(-c3nc4cccnc4o3)c2)cc1Cl,-10*,-10,i,i,i,
CC(=O)c1cnc2c(-c3ccccc3)c(C)nn2c1C,i,nt,nt,nt,nt,
Oc1ccc(N=Nc2cccc(Cl)c2)cc1C=Nc1ccc(N2CCOCC2)cc1,i,1.4,nt,nt,nt,
Cc1ccc(S(=O)(=O)n2cnc3ccccc32)cc1[N+](=O)[O-],i,nt,nt,nt,nt,
CN(CC(=O)Nc1c(Cl)cccc1Cl)C(=O)c1cc(-c2cccs2)nn1-c1ccccc1,i,nt,nt,nt,nt,
CCCCOc1ccc(/C=C/C(=O)OCC(=O)NC(=O)NCC(C)C)cc1OCC,i,nt,nt,nt,nt,
COc1ccccc1OCC(=O)Nc1cccc(N(C)S(C)(=O)=O)c1,i,nt,nt,nt,nt,
O=C(NCc1ccc(Cl)cc1)c1ccccc1CCc1ccccc1,i,4.1,nt,nt,nt,
CCCn1c(SCC(=O)NC2CCCC2)nc2c1c(=O)n(C)c(=O)n2C,i,nt,nt,nt,nt,
CCOC(=O)C1=C(c2ccccc2)NC(SCC(=O)Nc2cccc(C)c2)=C(C#N)C1c1ccco1 (stereo not given),i,0.16,nt,nt,nt,
C/C=C/c1ccc(OCC(=O)NCc2ccccc2OC)c(OC)c1,-6.7*,-6.7,i,i,i,
CN(CCOc1ccccc1)S(=O)(=O)c1ccc2oc3ccccc3c2c1,-7.8*,-7.8,-16%*,i,i,KCNQ2 patch conf=i
O=C(COc1ccc(C(=O)O)cc1)Nc1cccc(C(F)(F)F)c1,i,0.74,nt,nt,nt,
N#Cc1ccccc1CCN1C(=O)c2ccccc2C1=O,i,0.42,nt,nt,nt,
CC(=O)Cn1ncc(N(C)Cc2ccccc2)c(Cl)c1=O,i,0.42,nt,nt,nt,
Cc1cccc(C)c1NC(=O)/C(=C/c1ccco1)c1ccccc1,i,nt,nt,nt,nt,
COC(=O)c1cccc(Nc2c3c(nc4ccccc24)CCC3)c1,-6.6*,-6.6,-26%*,i,i,KCNQ2 patch conf=+
O=C(CN1C(=O)NC2(CCc3ccccc3C2)C1=O)Nc1ccc(F)cc1 (stereo not given),i,0.42,nt,nt,nt,
O=C(NCC(c1ccco1)N1CCc2ccccc2C1)c1ccc(Cl)cc1 (stereo not given),-10*,-10,-31%*,-30%*,-22%*,KCNQ2 patch conf=+
SMILES,KCNQ2 inh,KCNQ2 pot,KCNQ2 block conf,KCNQ1 spec,CHO parental ctr,others
Cc1ccc(-c2nnc(N3CCN(C(=O)COc4ccccc4)CC3)c3ccccc23)cc1,-7.6*,-7.6,-27%*,i,i,KCNQ2 patch conf=+
COc1ccc(C2NC(=O)c3ccccc3O2)cc1 (stereo not given),i,nt,nt,nt,nt,
O=[N+]([O-])c1ccc(C2CCCC/C2=N\OCc2cccc(F)c2)c([N+](=O)[O-])c1 (stereo not given),-8.3*,-8.3,i,i,i,
CCCc1cc(C(=O)N(C2CCCCC2)C2CCCCC2)no1,-7.4*,-7.4,i,i,i,
O=C(CSc1n[nH]c(-c2ccccc2Cl)n1)NC1CCCCC1,i,nt,nt,nt,nt,
O=C(COc1ccc2c3c(c(=O)oc2c1)CCCC3)NCc1ccccn1,i,nt,nt,nt,nt,
Cc1ccc(C(C[N+](=O)[O-])Sc2ccc(N)cc2)cc1 (stereo not given),-9.4*,-9.4,-30%*,i,i,KCNQ2 patch conf=i
O=C(Nc1nnc(-c2ccc3c(c2)CCCC3)o1)c1c(F)cccc1F,i,nt,nt,nt,nt,
COC(=O)c1ccccc1NC(=O)c1ccccc1N(C)S(=O)(=O)c1ccccc1,i,nt,nt,nt,nt,
C=CCn1c(NCc2cc(C)ccc2O)nc2ccccc21,-7.1*,-7.1,-16%*,i,i,KCNQ2 patch conf=+
O=C(c1cc([N+](=O)[O-])cc([N+](=O)[O-])c1)N1CCOCC1,i,1.6,nt,nt,nt,
O=C(/C=C/c1cccc(OCc2ccccc2)c1)c1cccnc1,-6.8*,-6.8,-29%*,i,i,KCNQ2 patch conf=i
CC(C(=O)N1CCN(c2ccccc2)CC1)c1ccc([N+](=O)[O-])cc1 (stereo not given),i,nt,nt,nt,nt,
Cc1c(CCOC(=O)CC23CC4CC(CC(C)(C4)C2)C3)sc[n+]1CC(=O)c1ccccc1,-7.8*,-7.8,i,i,i,
CN1CCN(Cn2cc(/C=C/C(=O)c3ccccc3)c3ccccc32)CC1,-9.2*,-9.2,-34%*,i,i,KCNQ2 patch conf=+
CN(C(=O)c1ccc(-c2nn(C)c(=O)c3ccccc23)cc1)C1CCCCC1,i,nt,nt,nt,nt,
OC1(c2ccccc2)CNCCc2ccccc21 (stereo not given),i,0.01,nt,nt,nt,
O=C(Cc1ccccc1)Nc1cc(C(=O)c2ccccc2)ccc1N1CCOCC1,i,nt,nt,nt,nt,
COc1cc(-c2cc(C(=O)N(C)Cc3ccccc3)c3ccccc3n2)cc(OC)c1OC,-7.2*,-7.2,-28%*,i,i,KCNQ2 patch conf=+
CCOC(=O)C1=NNC(C(=O)c2ccccc2)C1c1ccc(Cl)cc1 (stereo not given),-8.8*,-8.8,-18%*,i,i,KCNQ2 patch conf=i
CCc1noc(C)c1C(=O)N1CCCC(N2CCN(c3cccc(Cl)c3)CC2)C1 (stereo not given),i,0.6,nt,nt,nt,
CCc1ccc(NC(=O)COc2ccc(F)cc2C(=O)c2cnn(-c3ccccc3)c2)cc1,i,nt,nt,nt,nt,
O=C(c1ccc(Cl)c(Cl)c1)N1CCC(=O)N(C(CO)Cc2ccccc2)CC1 (stereo not given),i,1.1,nt,nt,nt,
CCOC(=O)N1CCN(c2nc(N(c3ccccc3)c3ccccc3)nc(-n3ccnc3)n2)CC1,-6*,-6,nt,nt,nt,
CC(=O)OCC[C@H](NS(=O)(=O)OCC(Cl)(Cl)Cl)c1ccccc1,i,2.1,nt,nt,nt,
CCCN(CC1CCCO1)C(=O)c1cc(COc2ccc(F)cc2F)on1 (stereo not given),i,nt,nt,nt,nt,
CCc1nc2ccc(F)cc2c(C(=O)NC2CCCCC2C)c1C (stereo not given),-7.1*,-7.1,-26%*,i,i,KCNQ2 patch conf=+
CCOC(=O)C(NC(=O)c1ccccc1Cl)(Nc1ccc(C(F)(F)F)cc1)C(F)(F)F (stereo not given),i,nt,nt,nt,nt,
COc1ccc(CNC(=O)CN2C(=O)C(C)N(c3ccc(C)cc3)C2=O)cc1 (stereo not given),i,nt,nt,nt,nt,
